Assay results taken from PubChem BioAssay (EPA / NIEHS).
Results filed as inconclusive are left out. Activity calls are given as the source filed them. Rule for the calls, unless noted: active = hit-call score of the fitted dose curve at least 0.9, where 1 is the maximum; inconclusive = response in the unintended direction; inactive = score below 0.9.

Experiments:
[1] = target: Oxysterols receptor LXR-beta (Homo sapiens) (UniProt P55055); test: ATG_LXRb_TRANS: Attagene TRANS-FACTORIAL HepG2 Assay for human Liver X Receptor beta (LXRb) (AID 2282981); conditions: HepG2 Attagene TRANS GAL4-LXRb reporter, mRNA
Chain of Oxysterols receptor LXR-beta (Homo sapiens) (P55055 whole entry, looked up, the tested form may be a part): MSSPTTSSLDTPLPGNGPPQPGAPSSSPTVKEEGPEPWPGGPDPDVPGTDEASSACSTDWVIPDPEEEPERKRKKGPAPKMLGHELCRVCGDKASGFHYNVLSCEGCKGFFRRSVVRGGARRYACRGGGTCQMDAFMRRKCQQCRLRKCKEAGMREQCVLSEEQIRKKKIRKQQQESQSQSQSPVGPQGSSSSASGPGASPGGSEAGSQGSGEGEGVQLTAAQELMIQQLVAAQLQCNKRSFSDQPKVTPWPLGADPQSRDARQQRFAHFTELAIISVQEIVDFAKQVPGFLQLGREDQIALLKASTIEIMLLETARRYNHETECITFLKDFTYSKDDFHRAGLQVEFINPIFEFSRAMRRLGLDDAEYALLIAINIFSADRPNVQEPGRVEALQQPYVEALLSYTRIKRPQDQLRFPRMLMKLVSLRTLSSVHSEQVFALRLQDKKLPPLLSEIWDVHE
How it was run: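 After 24 h of chemical treatment, transfected HepG2 cells yield total RNA; reporter cDNA is PCR-amplified, FAM-labelled, HpaI-cut and run on capillary electrophoresis. Signal reflects chimeric LXRb-Gal4 activity on GAL4-UAS reporters.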

[2] = target: Hepatocyte nuclear factor 4-alpha (Homo sapiens) (UniProt P41235); test: ATG_HNF4a_TRANS: Attagene TRANS-FACTORIAL HepG2 Assay for human Hepatocyte Nuclear Factor 4 alpha (HNF4a) (AID 2282982); conditions: HepG2 HNF4a transactivation reporter, mRNA readout
Chain of Hepatocyte nuclear factor 4-alpha (Homo sapiens) (P41235 whole entry, looked up): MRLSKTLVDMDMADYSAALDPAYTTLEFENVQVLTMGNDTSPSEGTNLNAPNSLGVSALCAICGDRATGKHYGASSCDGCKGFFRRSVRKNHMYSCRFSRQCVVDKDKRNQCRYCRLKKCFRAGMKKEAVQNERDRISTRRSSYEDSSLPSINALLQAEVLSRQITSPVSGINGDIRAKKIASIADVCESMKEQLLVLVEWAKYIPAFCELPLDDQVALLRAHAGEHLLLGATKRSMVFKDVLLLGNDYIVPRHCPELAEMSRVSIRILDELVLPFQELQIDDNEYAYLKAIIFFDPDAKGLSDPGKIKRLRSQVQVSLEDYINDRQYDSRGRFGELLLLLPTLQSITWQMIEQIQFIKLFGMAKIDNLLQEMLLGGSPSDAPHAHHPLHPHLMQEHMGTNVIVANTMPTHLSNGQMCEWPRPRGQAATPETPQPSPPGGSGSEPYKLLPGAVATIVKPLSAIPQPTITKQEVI
How it was run: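 Multiplexed reporter assay: transfected HepG2, 24 h exposure, total RNA → oligo(dT) RT → PCR → 6-FAM extension → HpaI digest → CE fluorescence. DMSO = negative control.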

[3] = ATG_M_32_TRANS: Attagene TRANS-FACTORIAL HepG2 Assay for M32 Transcription Factor (Internal Marker) (AID 2282984); conditions: HepG2 Attagene TRANS M32 internal marker reporter;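 note: transcript level of a background control reporter unit measured by RT-PCR and capillary electrophoresis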
How it was run: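 Cell-based TRANS-format assay in HepG2: exogenous chimeric GAL4 reporter units transiently expressed, compounds applied 24 h. Reporter mRNA detected by RT-PCR plus capillary electrophoresis; this readout is an internal background marker.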

[4] = target: Nuclear receptor subfamily 4 group A member 2 (Homo sapiens) (UniProt P43354); test: ATG_NURR1_TRANS: Attagene TRANS-FACTORIAL HepG2 Assay for human Nuclear Receptor Related Protein 1 (NURR1) (AID 2282985); conditions: HepG2 Attagene TRANS reporter, mRNA readout
Chain of Nuclear receptor subfamily 4 group A member 2 (Homo sapiens) (P43354 whole entry, looked up, the tested form may be a part): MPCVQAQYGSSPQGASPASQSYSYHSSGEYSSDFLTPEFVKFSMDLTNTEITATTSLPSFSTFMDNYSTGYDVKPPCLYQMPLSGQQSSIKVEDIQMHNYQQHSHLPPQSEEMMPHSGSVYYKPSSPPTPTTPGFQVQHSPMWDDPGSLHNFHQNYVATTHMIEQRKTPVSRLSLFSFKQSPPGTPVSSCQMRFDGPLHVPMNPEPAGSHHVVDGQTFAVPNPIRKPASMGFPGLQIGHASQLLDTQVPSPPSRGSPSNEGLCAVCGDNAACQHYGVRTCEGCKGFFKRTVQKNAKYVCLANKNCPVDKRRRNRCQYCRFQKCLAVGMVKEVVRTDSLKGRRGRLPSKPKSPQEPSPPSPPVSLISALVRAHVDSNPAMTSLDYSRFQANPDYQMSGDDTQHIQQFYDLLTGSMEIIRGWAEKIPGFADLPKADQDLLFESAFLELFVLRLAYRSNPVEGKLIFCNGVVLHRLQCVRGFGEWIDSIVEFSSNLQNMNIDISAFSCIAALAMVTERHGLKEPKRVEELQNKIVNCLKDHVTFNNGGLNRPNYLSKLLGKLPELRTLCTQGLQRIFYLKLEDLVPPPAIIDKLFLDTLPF
How it was run: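 Measures transcriptional activation by an exogenous NR-Gal4 chimera in transfected HepG2 liver cells. After 24 h, reporter RNA is reverse-transcribed, amplified and resolved by capillary electrophoresis; DMSO defines baseline.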

[5] = target: Transcriptional activator Myb (Homo sapiens) (UniProt P10242); test: ATG_Myb_CIS: Attagene CIS-FACTORIAL HepG2 Assay for human Myeloblastosis (Myb) Proto-Oncogene Transcription Factor (AID 2282986; active = hit-call score of the fitted dose curve at least 0.9, where 1 is the maximum; inactive = score below 0.9); conditions: HepG2 Attagene CIS-FACTORIAL Myb reporter transcription; actives raise or lower the signal
Chain of Transcriptional activator Myb (Homo sapiens) (P10242 whole entry, looked up): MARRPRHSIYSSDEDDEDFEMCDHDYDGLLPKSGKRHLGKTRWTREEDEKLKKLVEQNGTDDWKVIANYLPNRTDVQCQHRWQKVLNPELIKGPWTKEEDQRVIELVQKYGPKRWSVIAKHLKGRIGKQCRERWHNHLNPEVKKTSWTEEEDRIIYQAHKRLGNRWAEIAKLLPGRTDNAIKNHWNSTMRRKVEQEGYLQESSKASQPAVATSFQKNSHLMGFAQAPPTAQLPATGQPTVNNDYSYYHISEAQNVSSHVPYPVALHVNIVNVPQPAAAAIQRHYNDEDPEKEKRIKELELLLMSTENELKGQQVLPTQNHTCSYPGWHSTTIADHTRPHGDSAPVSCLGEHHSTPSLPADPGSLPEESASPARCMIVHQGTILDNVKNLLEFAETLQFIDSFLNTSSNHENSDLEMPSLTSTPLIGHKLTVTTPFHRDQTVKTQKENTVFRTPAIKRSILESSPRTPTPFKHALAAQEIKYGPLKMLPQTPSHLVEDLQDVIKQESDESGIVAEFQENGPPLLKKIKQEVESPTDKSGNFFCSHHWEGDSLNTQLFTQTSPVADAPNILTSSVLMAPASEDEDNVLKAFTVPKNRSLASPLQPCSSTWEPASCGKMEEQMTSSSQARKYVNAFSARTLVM
How it was run: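 Transiently transfected HepG2 cells, treated 24 h. Reporter mRNA quantified by RT-PCR/capillary electrophoresis; bidirectional fit relative to DMSO.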

[6] = target: Oxysterols receptor LXR-alpha (Homo sapiens) (UniProt Q13133); test: ATG_LXRa_TRANS: Attagene TRANS-FACTORIAL HepG2 Assay for human Liver X Receptor alpha (LXRa) (AID 2282980); conditions: HepG2 Attagene TRANS reporter, LXRa transactivation
Chain of Oxysterols receptor LXR-alpha (Homo sapiens) (Q13133 whole entry, looked up, the tested form may be a part): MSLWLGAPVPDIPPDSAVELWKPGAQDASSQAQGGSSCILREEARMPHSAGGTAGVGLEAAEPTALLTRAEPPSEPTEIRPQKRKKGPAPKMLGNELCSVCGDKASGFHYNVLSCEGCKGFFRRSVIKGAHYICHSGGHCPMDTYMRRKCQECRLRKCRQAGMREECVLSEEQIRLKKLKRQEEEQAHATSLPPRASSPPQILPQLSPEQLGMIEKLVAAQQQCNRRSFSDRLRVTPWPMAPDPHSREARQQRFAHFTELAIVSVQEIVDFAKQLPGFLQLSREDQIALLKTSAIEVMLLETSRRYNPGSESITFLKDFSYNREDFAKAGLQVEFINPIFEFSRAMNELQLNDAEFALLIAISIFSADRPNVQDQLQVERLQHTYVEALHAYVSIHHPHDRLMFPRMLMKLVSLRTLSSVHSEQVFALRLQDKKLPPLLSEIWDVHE
How it was run: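 Transfect HepG2 with GAL4-UAS multiplex reporter constructs (TRANS format, chimeric receptor-GAL4); treat 24 h; extract RNA, reverse-transcribe, PCR-amplify, FAM-label, HpaI-digest; resolve fragments by capillary electrophoresis. Upward response vs DMSO.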

[7] = ATG_M_06_TRANS: Attagene TRANS-FACTORIAL HepG2 Assay for M06 Transcription Factor (Internal Marker) (AID 2282983); conditions: HepG2 Attagene TRANS M06 internal marker reporter;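 note: reporter transcript level by RT-PCR then capillary electrophoresis fluorescence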
How it was run: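 Background control endpoint: reporter mRNA from transiently transfected HepG2 after 24 h dosing, detected by RT-PCR with capillary electrophoresis fluorescence. Analysed for gain versus DMSO.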

Question: With C=C[Si](OCCOC)(OCCOC)OCCOC as the compound, how does the outcome [1] read?
Answer: inactive

Question: And the outcome [2]?
Answer: inactive

Question: And the outcome [3]?
Answer: inactive

Question: And the outcome [4]?
Answer: inactive

Question: And the outcome [5]?
Answer: inactive

Question: Which outcome [6] does the source give for CC(=O)OCC=C(C)C here?
Answer: inactive

Question: What about the outcome [2] of the same compound?
Answer: inactive

Question: And the outcome [7]?
Answer: inactive

Question: And the outcome [3]?
Answer: inactive

Question: For CC(C)c1cc(C(C)C)cc(C(C)C)c1, which outcome [6] is on record?
Answer: inactive

Question: And the outcome [1]?
Answer: inactive

Question: What about the outcome [3] of the same compound?
Answer: inactive

Question: What about the AC50 [4] of the same compound?
Answer: 7.9 µM (active)

Question: And the AC50 [5]?
Answer: 176 µM (active)

Question: For C=CC(=O)OCCCCCCCCCC, which outcome [6] is on record?
Answer: inactive

Question: And the outcome [3]?
Answer: inactive

Question: What about the outcome [4] of the same compound?
Answer: inactive

Question: And the outcome [5]?
Answer: inactive

Question: With CC1CC(=O)CC(C)(C)C1 (stereo not given) as the compound, how does the outcome [6] read?
Answer: inactive

Question: What about the outcome [1] of the same compound?
Answer: inactive

Question: And the outcome [7]?
Answer: inactive

Question: And the outcome [5]?
Answer: inactive

Question: Which results are given for C[Si]1(C)O[Si](C)(C)O[Si](C)(C)O[Si](C)(C)O[Si](C)(C)O1?
Answer: outcome [1]: inactive; outcome [7]: inactive; outcome [3]: inactive; outcome [5]: inactive

Question: With O=C1CCCCCCCCCCCN1 as the compound, how does the outcome [6] read?
Answer: inactive

Question: And the outcome [7]?
Answer: inactive

Question: And the outcome [5]?
Answer: inactive

Question: For COC(=O)C=Cc1ccccc1, which outcome [6] is on record?
Answer: inactive

Question: And the outcome [1]?
Answer: inactive

Question: What about the outcome [7] of the same compound?
Answer: inactive

Question: What about the outcome [5] of the same compound?
Answer: inactive

Question: With CC=C(C)C=CC=C(C)C as the compound, how does the outcome [6] read?
Answer: inactive

Question: And the outcome [2]?
Answer: inactive

Question: And the outcome [7]?
Answer: inactive

Question: What about the outcome [4] of the same compound?
Answer: inactive

Question: What about the outcome [5] of the same compound?
Answer: inactive

Question: For CC1=CC=C(C(C)C)CC1, which outcome [6] is on record?
Answer: inactive

Question: And the outcome [2]?
Answer: inactive

Question: And the outcome [7]?
Answer: inactive

Question: And the outcome [5]?
Answer: inactive

Question: For CCC[Si](OC)(OC)OC, which outcome [1] is on record?
Answer: inactive

Question: And the outcome [2]?
Answer: inactive

Question: What about the outcome [3] of the same compound?
Answer: inactive

Question: What about the outcome [4] of the same compound?
Answer: inactive

Question: And the outcome [5]?
Answer: inactive

Question: Which results are given for CCCCCCCCCCCCCCCCCCOS(=O)(=O)O?
Answer: outcome [1]: inactive; outcome [2]: inactive; outcome [3]: inactive; AC50 [4]: 179 µM (active); outcome [5]: inactive

Question: What does the source list for CCCCOC(=O)CCC(C)=O?
Answer: outcome [6]: inactive; outcome [2]: inactive; outcome [3]: inactive; outcome [4]: inactive; outcome [5]: inactive

Question: For O=C(Cl)c1ccc(C(=O)Cl)cc1, which outcome [6] is on record?
Answer: inactive

Question: What about the outcome [3] of the same compound?
Answer: inactive

Question: What about the outcome [4] of the same compound?
Answer: inactive

Question: And the outcome [5]?
Answer: inactive

Question: For O=C1c2ccccc2C(=O)c2cc(S(=O)(=O)O)ccc21, which outcome [6] is on record?
Answer: inactive

Question: What about the outcome [1] of the same compound?
Answer: inactive

Question: What about the outcome [3] of the same compound?
Answer: inactive

Question: What about the outcome [5] of the same compound?
Answer: inactive
